Assay results reported in PubChem BioAssay (NCATS).
Inconclusive results are not listed. A call without a number means that no potency is given here. Active and inactive are the calls of the source. Unless noted, calls follow the shape of the full dose curve.

Molecular target: DNA polymerase III PolC-type (Bacillus subtilis (strain 168)) (UniProt P13267)
Experiment: qHTS Validation Assay for the Inhibitors of DNA Replication in Gram-Positive Bacteria (AID 485295; active = well fitted inhibition curve with a large enough effect; also: potency is read from the fitted curve at half-maximal effect)
Settings: Gram-positive bacterial DNA replication assay; series mostly up to 57.1 µM
How it was run: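 Reconstituted B. subtilis holoenzyme (Pol III, beta clamp, SSB, primase) was preincubated with compound at room temperature, then given single-stranded circular M13Gori plus dNTPs and NTPs. EDTA-containing PicoGreen stopped the reaction, and dsDNA product was read by fluorescence.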

Chain of DNA polymerase III PolC-type (Bacillus subtilis (strain 168)) (P13267 whole entry, looked up): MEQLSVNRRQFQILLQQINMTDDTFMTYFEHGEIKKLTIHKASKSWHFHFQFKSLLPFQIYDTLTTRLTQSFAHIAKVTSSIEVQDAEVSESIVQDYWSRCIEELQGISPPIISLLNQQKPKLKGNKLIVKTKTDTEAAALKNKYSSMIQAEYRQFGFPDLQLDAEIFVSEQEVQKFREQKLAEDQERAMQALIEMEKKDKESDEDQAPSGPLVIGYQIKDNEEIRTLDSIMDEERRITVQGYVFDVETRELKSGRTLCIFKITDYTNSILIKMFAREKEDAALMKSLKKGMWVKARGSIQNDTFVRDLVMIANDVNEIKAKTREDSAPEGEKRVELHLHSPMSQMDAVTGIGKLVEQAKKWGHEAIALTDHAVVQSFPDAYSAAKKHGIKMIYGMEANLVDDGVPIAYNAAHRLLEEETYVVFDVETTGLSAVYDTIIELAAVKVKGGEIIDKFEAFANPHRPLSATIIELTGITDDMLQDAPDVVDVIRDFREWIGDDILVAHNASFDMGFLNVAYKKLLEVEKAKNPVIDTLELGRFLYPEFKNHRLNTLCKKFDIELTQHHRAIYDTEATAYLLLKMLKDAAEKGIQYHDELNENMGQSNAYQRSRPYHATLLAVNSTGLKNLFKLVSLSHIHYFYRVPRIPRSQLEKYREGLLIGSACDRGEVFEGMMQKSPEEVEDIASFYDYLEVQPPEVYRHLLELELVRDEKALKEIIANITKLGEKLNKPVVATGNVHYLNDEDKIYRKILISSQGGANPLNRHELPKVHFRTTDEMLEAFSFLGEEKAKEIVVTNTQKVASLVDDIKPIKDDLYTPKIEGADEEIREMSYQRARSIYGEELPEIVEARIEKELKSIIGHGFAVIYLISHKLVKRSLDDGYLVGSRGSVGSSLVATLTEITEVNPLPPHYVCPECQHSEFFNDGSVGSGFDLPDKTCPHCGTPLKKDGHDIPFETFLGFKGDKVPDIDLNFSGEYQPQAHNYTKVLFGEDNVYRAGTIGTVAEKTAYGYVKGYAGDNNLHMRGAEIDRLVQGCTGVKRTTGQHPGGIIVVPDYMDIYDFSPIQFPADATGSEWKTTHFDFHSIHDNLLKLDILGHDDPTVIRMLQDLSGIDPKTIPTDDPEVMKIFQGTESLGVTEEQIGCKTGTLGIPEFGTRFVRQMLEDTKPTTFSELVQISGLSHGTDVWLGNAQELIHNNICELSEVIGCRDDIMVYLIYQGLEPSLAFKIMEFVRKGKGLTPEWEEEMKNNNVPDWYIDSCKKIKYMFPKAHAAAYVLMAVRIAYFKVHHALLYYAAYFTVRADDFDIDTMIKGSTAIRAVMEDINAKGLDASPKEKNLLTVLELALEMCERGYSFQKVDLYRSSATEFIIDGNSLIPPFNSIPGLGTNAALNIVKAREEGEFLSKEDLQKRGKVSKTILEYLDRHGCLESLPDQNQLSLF

Structure (SMILES)	Potency
C=CC(N)CCC(=O)O (configuration not stated)	inactive
O=C(O)c1cc(=O)c2c(Cl)cc(Cl)cc2[nH]1	inactive
c1ccc(-c2ccccn2)nc1	inactive
CN1CCC[C@H]1c1cccnc1	inactive
Cc1ccc(C(=O)O[C@H](C(=O)O)[C@@H](OC(=O)c2ccc(C)cc2)C(=O)O)cc1 (tested in a mixture with another compound)	inactive
Brc1c(Br)c(Br)c2n[nH]nc2c1Br	inactive
C[N+](C)(CCCCCC[N+](C)(C)CCCN1C(=O)c2cccc3cccc(c23)C1=O)CCCN1C(=O)c2cccc3cccc(c23)C1=O	10.6 µM (active)
NCCCCC(=O)O	inactive
S=C(S)OC1CC2CC1C1CCCC21 (configuration not stated)	inactive
O=C(O)CC1CCCc2ccccc2C1O (configuration not stated)	inactive
O=C(O)CNC(=O)C(CS)Cc1ccccc1 (configuration not stated)	inactive
NCCCCCCCCCCN	inactive
CN1C2CCC1CC(OC(=O)C(O)c1ccccc1)C2 (configuration not stated)	inactive
Cn1c(=O)c2[nH]c(-c3ccccc3)nc2n(C)c1=O	inactive
CC1CN(S(=O)(=O)c2cccc3cnccc23)CCN1 (configuration not stated)	inactive
O=C(O)[C@@H]1C[C@@H](C(=O)O)N1	inactive
CCCCCCCCCCCCCCCC(=O)NCC(COP(=O)([O-])OCC[N+](C)(C)C)OCC (configuration not stated)	inactive
CC(=O)N[C@H](C(=O)O)C(C)(C)SN=O	inactive
NC(=O)C(=O)O	inactive
O=C(O)c1cc(=O)c2ccccc2[nH]1	inactive
COc1cc(C(O)CO)ccc1OS(=O)(=O)O (configuration not stated)	inactive
C[C@@H](CN1CCC(Cc2ccccc2)CC1)[C@@H](O)c1ccc(O)cc1	inactive
CC(=O)SCC[N+](C)(C)C	inactive
O=C1O/C(=C/Br)CCC1c1cccc2ccccc12 (configuration not stated)	inactive

Molecular target: Tumor susceptibility gene 101 protein (Homo sapiens) (UniProt Q99816)
Experiment: qHTS Validation Assay for Iinhibitors of HIV-1 Budding by Blocking the Interaction of PTAP/TSG101 (AID 485342)
Settings: TSG101-PTAP binding, fluorescence polarization, 4-point titration; series mostly up to 115 µM
How it was run: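 Tsg101 binding domain (10 uM final) in pH 7.5 HEPES/NaCl/Tween 20/EDTA/TCEP buffer was mixed with pin-transferred compounds, then FITC-labeled PTAP peptide (50 nM final) was added; after 20 min at r.t., fluorescence polarization was read.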

Chain of Tumor susceptibility gene 101 protein (Homo sapiens) (Q99816 whole entry, looked up): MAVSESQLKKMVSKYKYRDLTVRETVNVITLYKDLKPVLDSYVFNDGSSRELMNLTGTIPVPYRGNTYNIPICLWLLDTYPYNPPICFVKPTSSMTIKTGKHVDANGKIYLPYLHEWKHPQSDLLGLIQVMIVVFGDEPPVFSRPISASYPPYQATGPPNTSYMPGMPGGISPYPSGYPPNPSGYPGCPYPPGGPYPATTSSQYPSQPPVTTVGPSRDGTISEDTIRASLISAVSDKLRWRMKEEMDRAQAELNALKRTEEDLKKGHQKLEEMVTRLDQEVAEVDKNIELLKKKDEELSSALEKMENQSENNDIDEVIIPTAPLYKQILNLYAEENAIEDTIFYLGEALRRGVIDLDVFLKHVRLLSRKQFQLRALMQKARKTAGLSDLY

Structure (SMILES)	outcome
C=CC(N)CCC(=O)O (configuration not stated)	inactive
O=C(O)c1cc(=O)c2c(Cl)cc(Cl)cc2[nH]1	inactive
c1ccc(-c2ccccn2)nc1	inactive
CN1CCC[C@H]1c1cccnc1	inactive
O=c1[nH]c2cc([N+](=O)[O-])c([N+](=O)[O-])cc2[nH]c1=O	inactive
Cc1ccc(C(=O)O[C@H](C(=O)O)[C@@H](OC(=O)c2ccc(C)cc2)C(=O)O)cc1 (tested in a mixture with another compound)	inactive
Brc1c(Br)c(Br)c2n[nH]nc2c1Br	inactive
C[N+](C)(CCCCCC[N+](C)(C)CCCN1C(=O)c2cccc3cccc(c23)C1=O)CCCN1C(=O)c2cccc3cccc(c23)C1=O	inactive
CC1(C)CCC=[N+]1[O-]	inactive
NCCCCC(=O)O	inactive
S=C(S)OC1CC2CC1C1CCCC21 (configuration not stated)	inactive
O=C(O)CC1CCCc2ccccc2C1O (configuration not stated)	inactive
O=C(O)CNC(=O)C(CS)Cc1ccccc1 (configuration not stated)	inactive
NCCCCCCCCCCN	inactive
NCCSSCCN	inactive
CN1C2CCC1CC(OC(=O)C(O)c1ccccc1)C2 (configuration not stated)	inactive
Cn1c(=O)c2[nH]c(-c3ccccc3)nc2n(C)c1=O	inactive
CC1CN(S(=O)(=O)c2cccc3cnccc23)CCN1 (configuration not stated)	inactive
N=C(N)SCCc1ccc(CCSC(=N)N)cc1	inactive
O=C(O)[C@@H]1C[C@@H](C(=O)O)N1	inactive
CCCCCCCCCCCCCCCC(=O)NCC(COP(=O)([O-])OCC[N+](C)(C)C)OCC (configuration not stated)	inactive
CC(=O)N[C@H](C(=O)O)C(C)(C)SN=O	inactive
NC(=O)C(=O)O	inactive
O=C(O)c1cc(=O)c2ccccc2[nH]1	inactive
COc1cc(C(O)CO)ccc1OS(=O)(=O)O (configuration not stated)	inactive
CN(C)c1nc(N)c(C(=O)N=C(N)N)nc1Cl	inactive
C[C@@H](CN1CCC(Cc2ccccc2)CC1)[C@@H](O)c1ccc(O)cc1	inactive
OCC1O[C@H](O)C(Cl)C(O)C1O (some centres not stated)	inactive
CC(=O)SCC[N+](C)(C)C	inactive
O=C1O/C(=C/Br)CCC1c1cccc2ccccc12 (configuration not stated)	inactive

System: not listed separately
Experiment: qHTS Validation Assay to Find Inhibitors of Chronic Active B-Cell Receptor Signaling (AID 485345; active = well fitted curve in the direction sought with a large enough effect in the main read-out, with a control signal flat, not every such curve was filed as active)
Settings: ABC-DLBCL cells, chronic BCR signaling reporter, CBG luciferase; series mostly up to 46.1 µM
How it was run: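 Read-out: ratio of filter-corrected green (IkappaBalpha fusion) to red (native) luciferase signal in doxycycline-induced TMD8 cells after 4 h at 37C. Titration spanned 46 uM–3 nM; Data were normalised to basal cells and 10 uM MG-132 wells.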

Structure (SMILES)	outcome
C=CC(N)CCC(=O)O (configuration not stated)	inactive
O=C(O)c1cc(=O)c2c(Cl)cc(Cl)cc2[nH]1	inactive
c1ccc(-c2ccccn2)nc1	inactive
CN1CCC[C@H]1c1cccnc1	inactive
O=c1[nH]c2cc([N+](=O)[O-])c([N+](=O)[O-])cc2[nH]c1=O	inactive
Cc1ccc(C(=O)O[C@H](C(=O)O)[C@@H](OC(=O)c2ccc(C)cc2)C(=O)O)cc1 (tested in a mixture with another compound)	inactive
C[N+](C)(CCCCCC[N+](C)(C)CCCN1C(=O)c2cccc3cccc(c23)C1=O)CCCN1C(=O)c2cccc3cccc(c23)C1=O	inactive
CC1(C)CCC=[N+]1[O-]	inactive
NCCCCC(=O)O	inactive
O=C(O)CC1CCCc2ccccc2C1O (configuration not stated)	inactive
O=C(O)CNC(=O)C(CS)Cc1ccccc1 (configuration not stated)	inactive
NCCCCCCCCCCN	inactive
NCCSSCCN	inactive
CN1C2CCC1CC(OC(=O)C(O)c1ccccc1)C2 (configuration not stated)	inactive
CC1CN(S(=O)(=O)c2cccc3cnccc23)CCN1 (configuration not stated)	inactive
N=C(N)SCCc1ccc(CCSC(=N)N)cc1	inactive
O=C(O)[C@@H]1C[C@@H](C(=O)O)N1	inactive
CCCCCCCCCCCCCCCC(=O)NCC(COP(=O)([O-])OCC[N+](C)(C)C)OCC (configuration not stated)	inactive
NC(=O)C(=O)O	inactive
O=C(O)c1cc(=O)c2ccccc2[nH]1	inactive
COc1cc(C(O)CO)ccc1OS(=O)(=O)O (configuration not stated)	inactive
C[C@@H](CN1CCC(Cc2ccccc2)CC1)[C@@H](O)c1ccc(O)cc1	inactive
CC(=O)SCC[N+](C)(C)C	inactive
